Assay results from PubChem BioAssay (NCI).
About 83,000 compounds went through this panel and 20% of them were active in at least one assay; those are over-represented in the sample as a whole.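 Percent growth is the endpoint: 0 to 100 indicates growth inhibition (40 means 60% inhibition), 0 means no net growth, and negative values indicate cell death.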 Unmarked numbers belong to inactive results. Calls of active or inactive are those of the source. How the source made its calls: active means growth percent below 10; inactive means the rest.

system: HL-60(TB) leukemia; experiment: NCI-60 one-dose screen, 48 h (100 = growth as untreated, 0 = no growth, -100 = all killed); conditions: 10 µM unless noted

SMILES | growth
C=C(C)[C@@H]1CC[C@]2(C#N)CC[C@]3(C)[C@H](CC[C@@H]4[C@@]5(C)CCCNC(C)(C)[C@@H]5CC[C@]43C)[C@@H]12 | 83.9%
Cc1nn(-c2ccccc2)c(Oc2c(Cl)cccc2Cl)c1/C=N/N=c1\sc2ccccc2n1C | 43.1%
Nc1nc(C(=O)N/N=C/c2ccc(N3CCOCC3)cc2)nn1-c1ccc(S(N)(=O)=O)cc1 | 101%
Cl.Fc1c[c-]c(-c2ccccn2)c(F)c1.[Pt].c1ccc([PH+](C[PH+](c2ccccc2)c2ccccc2)c2ccccc2)cc1 | -33.7% (active)
Cc1ccc(Nc2nc(N)nc(N)c2N=O)cc1Cl | 67.9%
N#CCC1=NC(c2cccs2)=Nc2ccccc2S1 | 90.9%
COc1ccc(/C=C2\COc3ccc(-c4ccccc4)cc3C2=O)c(OC)c1 | 56.9%
Cc1ccc2[nH]c(=S)[nH]c(=O)c2c1 | 105%
CCC(=O)C1C(=O)c2ccccc2C1=O | 75.3%
COc1cc(OC)c2cc(C(=O)O)c(=O)oc2c1 | 66%
COc1ccc(/C=N/NC(=O)c2ccc(S(C)(=O)=O)cc2)cc1OC | 54.1%
CCN(CC)CCCNc1nccc2ccc(Cl)cc12 | 99.4%
CCOC(=O)CN1CCC(C(=O)OCC)CC1 | 116%
Nc1c(C(=O)Nc2cccc(Cl)c2)sc2nc3c(cc12)CCCC3 | 78.8%
CCCCCN(CCCCC)CCCNc1c2c(nc3ccc(Cl)cc13)CCCC2 | 48.8%
